IL-1B inflam inh: inflammasome signaling inhibition, IL-1 beta readout; THP-1 LPS/ATP IL-1B secretion, AlphaLISA, 16 h; active compounds read low; activity change, % at 57.5 µM; 4.7% of 360,000 active; AID 743279; in the data active = activity change below about -50%; inconclusive = mostly about -30% to -49%
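THP-1 cells pretreated 1 hr with compounds (up to 57.5 uM final), then stimulated with LPS (250 ng/mL final) plus ATP (1.25 mM final); secreted IL-1B measured by AlphaLISA after 16 hr, decreased signal indicating inhibition.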
HT1080 IDH1KD tx: kills HT-1080 cells with IDH1 knockdown; HT-1080 IDH1 knockdown viability, ATP luminescence, 48 h; Potency, µM (titrated, usually from 46.1 µM), inactives show at the top dose activity, negative = toxicity, most hits filed as cytotoxic; 2% of 360,000 active; AID 686971;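 note: potency is the fitted concentration of half-maximal effect; 0% = DMSO wells and -100% = cell-free medium wells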
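Assay cells: HT-1080 with IDH1 knockdown, 750 per well, RPMI/5% FBS. Exposure: 48 h at 37 °C following 2 h pre-incubation. Read: CellTiter-Glo luminescence; fitted concentration-response, curve class assigned.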
HT1080-NT tox: kills 2HG-producing HT-1080-NT fibrosarcoma cells | HT-1080-NT fibrosarcoma viability, CellTiter-Glo ATP luminescence, 48 h | Potency, µM (highest dose often 46.1 µM), for inactives: at the top dose activity, negative = less viability, most hits filed as cytotoxic | 1.6% of 360,000 active | AID 686970;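 note: NT is the 2HG producing partner of a matched IDH1 knockdown line; potency is the fitted concentration of half-maximal effect; 0% = DMSO-treated cells and -100% = media-only wells without cells; nearly all actives have a fitted effect of over 55% in size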
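Viability by CellTiter-Glo luminescence after 48 h compound exposure at 37C of HT-1080-NT cells (750/well, RPMI, 5% FBS). % activity scaled between DMSO wells and medium-only wells, then curve-fitted and categorized by curve class.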
TDP1 cell CPT: growth inhibition of DT40 Tdp1-/-;hTDP1 cells with camptothecin (screen for TDP1 inhibitors) | Potency, µM (series often up to 46.2 µM), for the others: top-dose activity change, negative = growth inhibition, usual class: inhibitors | 12% of 420,000 active | chicken DT40 Tdp1-/-;hTDP1 cells + 20 nM CPT, ATP luminescence, 48 h | AID 686979; note: potency is the fitted concentration of half-maximal effect; nearly all actives have a fitted effect of over 55% in size
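Cell growth measured by CellTiter-Glo luminescence after a minimum 48 h, 37 C compound exposure with 20 nM CPT in Tdp1-knockout DT40 cells stably expressing hTDP1, seeded 400/well; qHTS titration format.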
DT40 TDP1 no CPT: qHTS for Inhibitors of human tyrosyl-DNA phosphodiesterase 1 (TDP1): qHTS in cells in absence of CPT. DT40 Tdp1-/- hTDP1 cells, no CPT, ATP luminescence, 48 h. Potency, µM (top dose mostly 46.2 µM), for inactives: top-dose activity change, negative = growth inhibition, usual class: inhibitors. 15% of 420,000 active. AID 686978, 2013; note: potency is the fitted concentration of half-maximal effect; nearly all actives have a fitted effect of over 55% in size
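A cellular qHTS used chicken DT40 cells lacking endogenous Tdp1 but carrying stably transfected human TDP1. Compounds were applied without camptothecin, and cell growth kinetics were judged by ATP-dependent luminescence after ≥48 hr.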
Numbers without * were called inactive; ? = inconclusive; . = no result shown; [ ] = remark or other dose. Sampled rows, rich in hits. Any-hit rate of the full collection: about 19%. Unless noted, calls come from the whole dose curve; as a rule, active = well fitted curve in the direction sought with a large enough effect; inconclusive = small, poorly fitted or top-dose-only effect, or another doubt; inactive = no such curve, though single readings can be large; an effect the other way counts as inactive or inconclusive. Unless noted, % is set by controls: 0 for no effect and ±100 for the full control effect.

SMILES	IL-1B inflam inh	HT1080 IDH1KD tx	HT1080-NT tox	TDP1 cell CPT	DT40 TDP1 no CPT
Cc1cccc(CCNc2ncnc3onc(-c4ccc(Cl)cc4)c23)c1	.	.	.	?	18µM*
CN(C)/N=N/c1nc[nH]c1C(N)=O	.	.	.	-4%	-16%
Cn1c(-c2cccc([N+](=O)[O-])c2)cnc1NCc1cccc([N+](=O)[O-])c1	-28	-1%	-18%	?	?
Cn1c(CSCc2ccc(Cl)cc2Cl)n[nH]c1=S	7	-1%	-2%	?	?
CC[C@]12c3[nH]c4cc(-c5ccco5)ccc4c3CCN1C(=O)[C@@H](CC(=O)NCCC1=CCCCC1)C[C@@H]2C(=O)N1CCN(C(=O)c2ccco2)CC1	-64*	-26%	-19%	21µM*	18µM*
O=C(Nc1ccc(S(=O)(=O)N2CCCCC2)cc1)c1ccc(Cl)nc1	-21	-7%	-6%	18µM*	6.5µM*
O=C(c1c(F)cccc1F)N(Cc1ccccc1)Cc1ccccc1	?	-1%	-10%	12µM*	12µM*
O=C(CSc1nc(-c2ccc(F)cc2)cc(C(F)(F)F)n1)NCc1ccccc1	.	.	.	-27%	-30%
O=C1NC[C@@H](CCCCN2CCN(Cc3ccccc3)C(=O)C2=O)N(CCC2CCCCC2)C1=O	-3	1%	13%	0%	-18%
Cc1noc(C)c1S(=O)(=O)NC(=O)C1(C)CCN1C(=O)C1(c2ccc(Cl)cc2)CC1 (stereo unspecified)	26	?	24%	-15%	-5%
CNC(=S)NCCc1c[nH]c2ccc(OC)cc12	-17	17%	2%	-4%	-1%
CC(=O)N1CCC2(CCN(Cc3nccs3)CC2)CC1	.	.	.	-6%	-22%
O=[N+]([O-])c1cccc(CSc2ncnc3ccccc23)c1	-61*	-11%	1%	-16%	?
CN(Cc1ccccc1)C(=O)CCSc1nc(-c2ccc3c(c2)OCO3)cc(C(F)(F)F)n1	8	?	-10%	?	18µM*
CC(C)Oc1ccc(CN=C(N)N=C(N)N)cc1Cl	-28	?	?	?	13µM*
CCCOC(=O)Cn1cnc2scc(-c3ccc(OC)cc3)c2c1=O	-2	-7%	-4%	-5%	-6%
O=C(NCCOCCn1c(=O)oc2ccccc21)Nc1ccc(F)cc1F	.	.	.	10µM*	12µM*
Cc1cc(C(=O)CCC(=O)NCC2COc3ccccc3O2)c(C)s1 (stereo unspecified)	8	10%	9%	-12%	-1%
N=NC(=O)c1ccccc1Nc1c(O)[nH]c2ccccc12	-1	?	?	21µM*	?
COc1ccccc1CNC(=O)CCCCn1c(=O)c2ccccc2n(CC(=O)Nc2cccc(Cl)c2)c1=O	.	.	.	23µM*	9.2µM*
CCOC(=O)C1C(=O)C=C(/C=C/c2ccc(N(C)C)cc2)CC1c1ccccc1 (stereo unspecified)	8	2%	13%	12µM*	?
Cc1ccc(OCCCC(=O)Nc2ccc(Cl)c(S(=O)(=O)N3CCOCC3)c2)cc1	?	-21%	-20%	?	18µM*
Cc1onc(-c2ccccc2Cl)c1C(=O)Nc1cccc2nsnc12	6	-2%	2%	?	?
COc1ccc(C(=O)NCCNC(=O)c2cc(OCC(F)(F)F)ccc2OCC(F)(F)F)cc1	0	?	-9%	?	-4%
Cc1cccc(NC(=O)Cn2c(/C=C/c3ccccc3)nc3ccccc32)c1	-12	-19%	-15%	?	-4%
SMILES	IL-1B inflam inh	HT1080 IDH1KD tx	HT1080-NT tox	TDP1 cell CPT	DT40 TDP1 no CPT
Nc1c(N(Cc2ccco2)C(=O)COc2ccc(Cl)cc2)c(=O)[nH]c(=O)n1Cc1ccccc1	1	-1%	4%	1%	-3%
COc1cccc(CNC(=O)Cn2ncn3nc(-c4cccs4)cc3c2=O)c1OC	.	.	.	-21%	-19%
Cc1ccc(CC(=O)NCCC(=O)O)cc1	6	16%	24%	2%	17%
CCOC(=O)C1CCN(c2c(C(=O)c3ccc(OCC)cc3)cnc3ccc(OC)cc23)CC1	.	.	.	23µM*	21µM*
CCC(Oc1ccc2c(=O)c(-c3ccccc3OC)coc2c1)C(=O)OCc1ccccc1 (stereo unspecified)	11	-10%	-3%	?	?
COc1ccc(S(=O)(=O)N(C)C[C@H]2Oc3cc(Br)ccc3S(=O)(=O)N([C@H](C)CO)C[C@H]2C)cc1	23	-17%	-14%	?	21µM*
COc1cccc(C2CC(c3ccccc3OC)n3nc(N)nc3N2)c1 (stereo unspecified)	-14	-7%	-1%	-13%	-15%
CC[C@]12c3[nH]c4ccccc4c3CCN1C(=O)C(CC(=O)NCc1cccc(C(F)(F)F)c1)C[C@@H]2C(=O)N1CCN(C(=O)c2ccco2)CC1 (stereo partly specified)	-52*	?	-10%	18µM*	?
CCOC(=O)C1=C(C)C/C(=N\NC(=O)c2ccccc2O)CC1	1	?	?	8.2µM*	?
Cc1sc2nc(SCC(=O)N(C)c3ccccc3)n(C)c(=O)c2c1C	0	12%	-7%	18µM*	13µM*
Cc1ccc(S(=O)(=O)c2nc(-c3cccs3)oc2SCC(N)=O)cc1	7	-1%	-17%	-2%	-13%
COc1cc(NC(=O)c2ccc(COc3ccccc3Br)o2)cc(OC)c1OC	-16	5%	0%	?	23µM*
O=C(Nc1ccc2c(c1)OCO2)c1cc(C2CCCCN2C(=O)c2ccc3c(c2)CCO3)on1 (stereo unspecified)	-13	-9%	-17%	26µM*	26µM*
